Reference: PubChem BioAssay AID624330 (Southern Research Specialized Biocontainment Screening …, 2012)
Out of some 340,000 compounds screened, about 2,100 (0.62%) were called active.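 The calls were made as follows: active = first-screen hits whose inhibition reached a set limit at any dose in the follow-up dose series; inconclusive = inhibition above the set first-screen limit but never retested; inactive = the rest.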 Not all results are given here. Measured potencies and affinities stand elsewhere.

The compounds below were run against Rac GTPase-activating protein 1 (Homo sapiens) (UniProt Q9H0H5) (assay: blockers of MgcRacGAP-driven Rac1 GTP hydrolysis – biochemical, ADP Hunter fluorescence, primary and confirmatory, confirmation (AID 624330;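 also: fluorescence reports GDP produced by GAP-driven GTP hydrolysis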)). Settings: MgcRacGAP-stimulated Rac1 GTP hydrolysis, at 30 µM, hits give high values, GST-tagged Rac1 F28L mutant substrate.
Sequence of Rac GTPase-activating protein 1 (Homo sapiens) (Q9H0H5 whole entry, looked up): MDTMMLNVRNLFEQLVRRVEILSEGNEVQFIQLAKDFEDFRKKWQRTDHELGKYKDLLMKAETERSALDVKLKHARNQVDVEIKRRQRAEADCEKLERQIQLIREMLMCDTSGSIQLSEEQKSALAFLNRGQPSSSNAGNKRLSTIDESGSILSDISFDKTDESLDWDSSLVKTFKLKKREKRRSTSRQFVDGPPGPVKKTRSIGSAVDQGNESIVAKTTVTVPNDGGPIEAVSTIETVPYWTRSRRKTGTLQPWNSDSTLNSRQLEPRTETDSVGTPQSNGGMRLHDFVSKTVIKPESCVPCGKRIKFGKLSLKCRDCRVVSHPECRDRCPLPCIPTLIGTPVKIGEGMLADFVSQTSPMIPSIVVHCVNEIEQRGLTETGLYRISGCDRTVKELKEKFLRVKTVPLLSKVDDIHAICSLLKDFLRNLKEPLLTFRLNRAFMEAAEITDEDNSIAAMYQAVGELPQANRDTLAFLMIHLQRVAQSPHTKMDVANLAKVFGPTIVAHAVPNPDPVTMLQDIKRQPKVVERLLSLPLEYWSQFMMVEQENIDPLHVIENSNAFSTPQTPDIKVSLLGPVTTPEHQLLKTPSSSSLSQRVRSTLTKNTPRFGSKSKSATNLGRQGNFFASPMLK

inhibition, inactive:
CN(CC(=O)Nc1ccc(F)cc1)C(=O)COC(=O)CCN1C(=O)C2CC=CCC2C1=O (stereo not given) 2.06%
O=C(CSc1nc(=O)n(CCN2CCOCC2)c2c1CCCC2)Nc1ccc([N+](=O)[O-])cc1 -4.11%
COc1ccc(NC(=O)NNC(=O)C(C)Oc2ccc3ccccc3c2)cc1OC (stereo not given) 12.5%
CCn1c(=O)c2c3c(sc2n2cnnc12)CCC3 4.61%
CCn1c(=O)c2c3c(sc2n(C)c1=O)CCC3 10.3%
c1ccc(CN2CCC3CC2c2cc(N4CCOCC4)ccc23)cc1 (stereo not given) 11.4%
O=C1OCC2=C1C(c1ccc(F)cc1)Sc1ccccc1N2 (stereo not given) -0.0633%
CCOC(=O)c1c(C)[nH]c2c1cc(O)c1ccccc12 13.6%
CCOC(=O)c1c(OCC)[nH]c2ccc(O)cc12 7.01%
CS(=O)(=O)N1CCN(c2ccc(NC(=O)CSc3ccc(Cl)cc3)cc2)CC1 3.35%
Cc1ccc2c(c1)S/C(=C\c1cccc[n+]1C)N2CCO 4.89%
CCN1/C(=C/c2ccc3ccccc3[n+]2CCCS(=O)(=O)[O-])C=Cc2cc(C)ccc21 5.54%
CCN1/C(=C\c2ccc3cc(C)ccc3[n+]2CC)Sc2cc(C)c(C)cc21 5.51%
CCN1/C(=C/c2ccc3cccc(C)c3[n+]2CC)Sc2ccccc21 17.8%
CCN1/C(=C/c2ccc3cc(C)ccc3[n+]2CC)Sc2ccc3sccc3c21 6.5%
C=CC[n+]1c(/C=C2\C=Cc3cc(C)ccc3N2CC)ccc2ccccc21 17.6%
CCN1/C(=C/c2ccc3cc(C)ccc3[n+]2CC)Sc2cc(C)c(C)cc21 15.9%
CCN1/C(=C/c2ccc3cc(C)cc(C)c3[n+]2CC)Sc2cc(C)ccc21 24.3%
Cc1ccc2nc(SCC(=O)Nc3ccccc3F)nc(=O)n2c1 3.36%
Cc1ccc(N(CC(=O)NCc2ccco2)C(=O)CCC(=O)Nc2ccccn2)c(C)c1 10.2%
CS(=O)(=O)N(CC(=O)N/N=C/c1cccs1)c1cccc(Cl)c1Cl 11.9%
NS(=O)(=O)c1ccc(CNC(=O)Cc2ccc(S(=O)(=O)N3CCOCC3)s2)cc1 9.4%
C/C(=N\NC(=O)c1c[nH]c2ccccc12)c1ccc2c(c1)OCO2 12.8%
Fc1ccccc1/C=N/N1CCN(Cc2ccccc2Cl)CC1 -7.94%
CCN(CC)S(=O)(=O)c1ccc(NC(=O)c2cccc3c2C(=O)N(CCOC)C3)cc1 8.69%
Cc1ccccc1N1C(=O)C(Cl)=C(N2CCCCCC2)C1=O -5.76%
CN1CCN(C2=C(Cl)C(=O)c3ccccc3C2=O)CC1 12.8%
COC(=O)[C@]1(Cc2ccccc2)N[C@H](CN(C)C(=O)c2ccc(F)cc2)[C@@H]2C(=O)N(C)C(=O)[C@@H]21 1.31%
CCCCC[n+]1cccc2c3ccccc3ccc21 16.4%
Cc1c2ccccc2c(C)c2c1ccc1ccccc12 0.81%
O=C(Nc1cccc2ccccc12)N1CCOCC1 -1.28%
O=C(Cc1cccs1)Nc1nncs1 0.97%
CCOC(=O)N1CCN(C(=O)c2ccc3c(=O)n(CCc4ccccc4)c(=S)[nH]c3c2)CC1 5.18%
Cc1ccc(Cl)cc1N1CCN(C(=O)Cn2ccc3ccccc3c2=O)CC1 4.81%
CCOc1ccc(CCNC(=O)C2CCN(c3nnc(-n4cccc4)s3)CC2)cc1 -0.04%
CCN1CCN(CCCNC(=O)C2CCN(c3nnc(-n4cccc4)s3)CC2)CC1 16.4%
CCOCC(=O)Nc1ccc(-c2cn3cccnc3n2)cc1 1.23%
CCCCn1nc(C(=O)Nc2cc(C(F)(F)F)ccc2N2CCOCC2)ccc1=O 4.58%
O=C(CSc1nnnn1-c1cccc2ccccc12)Nc1ccc(N2CCOCC2)c(Cl)c1 -5.56%
CCOc1ccc(N=Cc2c(O)cc(C)oc2=O)cc1 30%
Cc1cccc(N=Cc2c(O)cc(C)oc2=O)c1 5.21%
CC1Cc2ccccc2N1C(=O)COc1nc2ccccc2nc1N1CCOCC1 (stereo not given) 0.29%
CO/N=C/C=C1/N(C)c2ccccc2C1(C)C 6.44%
CN1/C(=C\C=Nc2ccc3ccccc3c2)C(C)(C)c2ccccc21 12.2%
Cc1ccccc1N=C/C=C1\N(C)c2ccccc2C1(C)C 4.55%
CN1/C(=C/C=N/NC(=O)c2ccc([N+](=O)[O-])cc2)C(C)(C)c2ccccc21 2.66%
CN1/C(=C\C=N\O)C(C)(C)c2ccccc21 15.1%
CN1/C(=C\C=N\NC(=O)c2cccnc2)C(C)(C)c2ccccc21 4.5%
COC(=O)CCCCC(=O)C1C(=O)CC(C)(C)C(C(=O)OC)C1=O (stereo not given) 2.31%
CC1(C2CC(C(F)(F)F)n3nc(C(=O)O)cc3N2)CC1 (stereo not given) 5.89%
O=C(Nc1ccc(C(=O)N2CCCCC2)cc1)c1ccccc1Br 3.41%
COc1ccc(/C=C/C(=O)Oc2ccc(/C=N/NC(=O)c3ccccc3)cc2)cc1OC 3.85%
O=C(CN1CCN(Cc2ccccc2)CC1)N/N=C/c1cccs1 2.1%
N/C(Cc1ccc([N+](=O)[O-])cc1)=N\OC(=O)C(c1ccccc1)c1ccccc1 8.53%
NC(CSCc1ccccc1Cl)C(=O)O (stereo not given) -0.96%
CCc1ccc(OCC(=O)N2CC(C(N)=O)Oc3ccccc32)cc1 (stereo not given) 4.28%
COc1ccc(/C=C(\C#N)C(=O)c2c(C)[nH]c3ccccc23)cc1OC 10.7%
COc1cc(/C=C(\C#N)c2nc3ccccc3[nH]2)cc(Br)c1OCc1ccccc1 6.48%
Cc1cc2nc(/C(C#N)=C/c3ccncc3)[nH]c2cc1C 10.2%
COc1cc(/C=C(\C#N)C(=O)c2c(C)[nH]c3ccccc23)cc(OC)c1OC 15.4%
Cc1ccc2nc(/C(C#N)=C/c3ccccc3C(=O)O)[nH]c2c1 16%
COc1ccc(/C=C(\C#N)c2nc3ccccc3[nH]2)cc1O 18.2%
COc1cc(/C=C(/C#N)c2nc3ccccc3c(=O)[nH]2)ccc1O 19.3%
COc1cc(/C=C(\C#N)c2nc3ccccc3[nH]2)cc(Br)c1OCc1ccc(F)cc1 6.53%
O=C(CCn1cnnn1)NC1CCCN(Cc2ccccc2F)C1 (stereo not given) -0.5%
CN(C)c1ccc(C=NNC(=O)c2cccnc2)cc1 1.95%
CCCCN(C(=O)c1ccc2c(c1)S(=O)(=O)N=C1CCCCCN12)c1c(N)n(CCCC)c(=O)[nH]c1=O -0.05%
CC1C(=O)Nc2ccc(S(=O)(=O)NCc3ccc(Cl)cc3)cc2NC1=O (stereo not given) 7.58%
Cc1ccc(F)cc1NC(=O)CCOc1ccccc1 -2.1%
CCCc1cc(=O)n2nc(N3CCC(C(=O)NCc4ccco4)CC3)sc2n1 4.69%
COc1cc2c(cc1NC(=O)c1ccncc1)oc1ccccc12 14.9%
C=Cn1cc(CNC[C@H]2O[C@@H](n3ccc(N)nc3=O)[C@H](O)[C@@H]2O)c(C)n1 0.77%
COc1ccc(CCNS(=O)(=O)c2ccc(-n3cnnn3)cc2)cc1OC 4.09%
O=C(Nc1nc2ccccc2[nH]1)Nc1ccccc1F -2.47%
CCCc1ccc2oc(C(=O)N3CCCC3)c(C)c2c1 3.8%
O=C(NC1CCN(S(=O)(=O)c2ccc(F)cc2)CC1)c1cccc(F)c1 4.4%
Cc1ccc(-n2nc3cc(C)c(N)cc3n2)cc1 8.27%
Cc1cc2nc3ccc(N(C)C)cc3nc2cc1N 18.1%
CS(=O)(=O)N1CCN(c2ccccc2NC(=O)c2ccc(Cl)cc2)CC1 13.8%
O=[N+]([O-])c1ccc(Nc2ccccc2O)c2nonc12 19.7%
O=[N+]([O-])c1ccc2nonc2c1Nc1ccccc1 5.91%
O=[N+]([O-])c1c(Nc2ccccc2O)cc(Cl)c2nonc12 16.1%
CN(C)c1cc(Nc2ccc(O)cc2)c([N+](=O)[O-])c2nonc12 13.9%
O=[N+]([O-])c1c(Nc2ccc(O)cc2)cc(Cl)c2nonc12 16.8%
CC(=O)c1ccc(Nc2ccc([N+](=O)[O-])c3nonc23)cc1 4.9%
Cn1c(/N=C/c2ccccc2[N+](=O)[O-])nc2ccccc21 2.88%
CC(=O)N1CCC(N(CCN2CCOCC2)C(=S)Nc2cc(C)cc(C)c2)CC1 9.32%
Cc1ccc2cc(CN(CC(C)C)S(=O)(=O)c3cccc4nonc34)c(=O)[nH]c2c1 9.22%
CC(/C=C/C=C/c1ccccc1)=N/NC(=O)C(O)c1ccccc1 (stereo not given) 13.5%
OCCOCCNc1ncnc2sc(-c3ccccc3)cc12 23%
C=COCCCNc1ncnc2sc(-c3ccccc3)cc12 23.7%
O=C(NCCCN1CCCC1)c1ccc2c(c1)N(Cc1ccc(F)cc1)C(=O)c1ccccc1S2=O (stereo not given) 6.31%
CSc1n[nH]c(NCc2ccc(C)cc2)n1 -0.45%
CC(C)(C)c1nc(N)nc(=O)[nH]1 4.68%
Nc1nc(N)c2[nH]c(-c3ccccc3)nc2n1 6.78%
